# An excerpt weighted towards active compounds, which were near 4.1% of everything screened.
# ssDAF12 agonist: activators of S. stercoralis DAF-12 nuclear receptor | HEK293 ssDAF-12/GRIP1 lit1-tk-luc reporter, luminescence; % of 3 µM dafachronic acid response | activation, % at 6.8 µM | hit rate 1% among 370,000;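 active means activation above the mean over all tested compounds plus 3 SD, cut at about 0.9% in these data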;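 further: 0% = DMSO-only wells and 100% = 3 µM delta7-dafachronic acid wells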
# DAX1 inh-1: inhibitors of DAX1 repression of SF-1 activated StAR promoter. inhibition, % at 6.8 µM. hit rate 1.1% among 370,000. HEK293T StAR-luciferase reporter, SF-1/DAX-1 repression relief. AID 652010;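 active means inhibition above the mean over all tested compounds plus 3 SD, cut at about 3.6% in these data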;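 further: 0% = DAX-1 cells with DMSO and 100% = cells lacking DAX-1 with DMSO; higher inhibition means more luminescence from relief of DAX-1 repression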
# hcDAF12 agonist: H. contortus DAF-12 activation, primary screen. activation, % at 6.8 µM. HEK293 hcDAF-12 lit1-tk-luc reporter, luminescence; 0% DMSO, 100% Δ7-dafachronic acid. AID 652067. hit rate 1.4% among 370,000;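 active means activation above the mean of all tested compounds plus 3 SD, cut at about 5.5% in these data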;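 further: 100% = response to 3 µM Δ7-dafachronic acid high control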
# DAX1 inh-2: inhibits human nuclear receptor DAX1; HEK293 Gal4-DAX1 luciferase reporter, luminescence; inhibition, % at 6.75 µM; AID 504766; P51843; hit rate 0.99% among 340,000;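 active means inhibition above the mean over all tested compounds plus 3 SD, cut at about 4.2% in these data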;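 further: 0% = DAX1-transfected cells with DMSO and 100% = empty-vector control cells with DMSO; inhibition shows as a rise in luminescence from relieved DAX1 repression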
# Target sequence (P51843 207-470 limits assumed): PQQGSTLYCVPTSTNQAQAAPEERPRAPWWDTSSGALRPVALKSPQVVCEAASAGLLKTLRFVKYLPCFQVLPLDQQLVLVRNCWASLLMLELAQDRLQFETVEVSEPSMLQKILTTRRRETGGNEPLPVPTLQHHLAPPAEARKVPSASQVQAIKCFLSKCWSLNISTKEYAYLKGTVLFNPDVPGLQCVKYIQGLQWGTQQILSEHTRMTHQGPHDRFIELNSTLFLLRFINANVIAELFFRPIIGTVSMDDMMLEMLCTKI
# hgDAF12 agonist: hgDAF-12 agonism, primary luciferase screen; AID 687014; hit rate 1.8% among 370,000; HEK293 GAL4-hgDAF12 UAS-luciferase reporter, agonist luminescence; normalized to butyrate control; activation, % at 6.8 µM;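 active means activation above a cutoff set at the mean of all screened compounds plus 3 SD, cut at about 10% in these data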;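 further: 0% = DMSO wells and 100% = sodium butyrate wells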
# Numbers without * were called inactive; x = no result shown.
SMILES,ssDAF12 agonist,DAX1 inh-1,hcDAF12 agonist,DAX1 inh-2,hgDAF12 agonist
COC(=O)[C@]12C[C@H](CC(=O)NCc3cccc4ccccc34)C(=O)N(Cc3cccc4ccccc34)C1=C[C@H](C1CCCC1)O[C@@H]2C,-1,-1,-2,x,-2
CCc1ccc(C(=O)NNC(=O)c2cccc(N3C(=O)CCC3=O)c2)cc1,-1,0,0,-1,1
Cc1ccc(C(c2c(C)nn(-c3ccccc3)c2N)c2c(C)nn(-c3ccccc3)c2N)cc1,-1,0,0,-1,3
O=C(Nc1ccc(Cl)cc1)[C@@H]1[C@@H]2C(=O)N(c3cccc(F)c3)C(=O)[C@@H]2[C@H]2C=CC=NN21,-1,0,1,-1,2
NC(=O)c1ncn([C@@H]2O[C@H](C(=O)N[C@H](Cc3c[nH]c4ccccc34)C(=O)O)[C@@H](O)[C@H]2O)n1,0,1,2,x,-2
O=C(c1cccc(C(F)(F)F)c1)C1CCCN(C(=O)CCCN2CCCC2=O)C1 (configuration not stated),-2,0,-2,-1,-3
Nc1c(C(=O)Nc2ccc(Cl)cc2)sc2nc(N3CCOCC3)c3c(c12)CCCC3,-1,0,-2,0,1
CC(C)NC(=O)C1(C)CN(S(C)(=O)=O)CC(=O)N1C1CCCCCC1 (configuration not stated),-1,-1,0,x,-2
COc1ccc(CCNC(=O)Nc2ccc3c(c2)[C@]2(CC(=O)N(CC(C)C)C2c2ccccc2)C(=O)N3C)cc1OC (some centres not stated),-1,0,-3,x,-2
CCCCOc1ccc(-n2nc(C)cc2C)nn1,-1,2,2,4.7*,3
COC(=O)c1cc(C(=O)Nc2ccc(S(N)(=O)=O)cc2)cc([N+](=O)[O-])c1,-1,0,-1,0,1
O=C(NNC(=S)Nc1ccccc1)c1cc(Br)ccc1Cl,0,0,6.1*,0,4
CCCCn1c(N)c(N(CC)C(=O)CSc2nnnn2-c2cc(C)ccc2C)c(=O)[nH]c1=O,-1,0,0,-1,-1
CC(=O)n1cc(/C=N/NC(=O)c2ccccc2O)c2ccccc21,0,0,2,5.0*,5
Cc1ccc(C)c(NC(=O)c2cc(-c3cccnc3)nc3ccccc23)c1,-1,1,0,6.3*,-1
COc1ccc(C(=O)/C=C\c2ccc(NC(=O)c3cccs3)cc2)cc1,0,-1,6.5*,-2,0
COC(=O)C1CN(Cc2ccc(F)cc2)CCS(=O)(=O)N1Cc1cn(Cc2ccccc2)nn1 (configuration not stated),-1,-1,-1,x,3
O=C(NCC(=O)N(CCN1CCOCC1)C(C(=O)NC1CCCC1)c1cccs1)c1ccco1 (configuration not stated),-1,1,1,4.7*,3
CCN1CCN(C(=O)CSCc2nc(-c3ccc(OC)c(OC)c3)oc2C)CC1,-1,0,5,1,3
Cc1ccccc1NC(=O)Nc1ccc2c(c1)C(=O)N(C)[C@H]1CC[C@H](CC(=O)NCC3CC3)O[C@@H]1CO2,-1,1,1,x,-2
FC(F)(F)c1cc(CNC2CCC23CCC(c2ccccc2)CC3)ccc1Cl (configuration not stated),-1,x,0,x,8
Cc1cc(C(=O)COC(=O)C2=NNC(=O)CC2)c(C)n1CCc1ccccc1,0,0,1,1,2
Nc1ccc(-c2nc3cc(N)ccc3o2)cc1,-1,2,4,1,11*
O=C(Nc1cccc2nsnc12)c1ccc2c(c1)OCCO2,0,2,5.6*,1,10
O=c1cccccc1NN=C1CCCCCC1,-1,1,1,3,4
SMILES,ssDAF12 agonist,DAX1 inh-1,hcDAF12 agonist,DAX1 inh-2,hgDAF12 agonist
CCN(CC)C(=O)CC[C@@H]1CC[C@]2(CCCN(C(=O)c3cccnc3)C2)O1,-1,0,1,x,-3
Cc1ccc(-n2c(C)nc3ccsc3c2=O)cc1,-1,0,0,1,1
COc1cc(N2CCOCC2)ncn1,0,0,0,4.8*,1
COc1cc(C=C2C(=O)c3ccccc3C2=O)cc(OC)c1,0,0,4,4.7*,4
Cc1cc(NC(=O)CSc2nc(N)c(NC(=O)c3ccco3)c(=O)[nH]2)no1,-1,-1,-2,7.5*,-3
CCC(C)CNC(=O)CN1C(=O)C2CCCCN2C(=O)c2ccccc21 (configuration not stated),-1,0,0,x,-2
CC(C)(C)NCC(O)CON=C1c2ccccc2-c2ccccc21 (configuration not stated),-2,1,-1,5.4*,-3
CCN(CC)C(=S)SCC(=O)NC12CC3CC(CC(C3)C1)C2,0,0,-2,1,-3
N#Cc1ccccc1OCC(=O)NC1CCCCCC1,0,2,5,3,11*
CCn1c(C)csc1=NC(=O)c1ccccc1O,0,1,6.3*,0,10
COc1ccccc1NC(=O)CCC(=O)N/N=C(/C)c1ccc(C)cc1,-1,0,1,8.4*,-1
O=C(N/N=C/c1ccoc1)c1ccccc1,1.1*,6.4*,4,1,11*
Cc1ccc(C)c(C2=CSC3=NS(=O)(=O)CCN23)c1,-1,1,-1,1,1
CCCCc1ccc(NC(=O)C(C)CC)cc1 (configuration not stated),-2,1,0,4.4*,5
CCN(C)c1ccc(/C=N\n2nnnc2N)cc1,-1,-1,0,1,12*
O=C(NCCc1ccccc1)c1ccc(Cl)c(S(=O)(=O)N2CCOCC2)c1,0,-1,-1,0,1
Cc1ccc2nc(C)c(C(=O)N/N=C/c3cccs3)n2c1,-2,-2,1,-2,12*
O=C(CC1=NCCNC(c2ccccc2)C1)c1ccccc1O (configuration not stated),0,1,5.8*,0,7
COc1ccc(/C=C/C(=O)NC(=S)N2CCN(c3ccccc3OC)CC2)cc1,-1,1,2,5.5*,0
N#Cc1ccccc1OCC(=O)OCC(=O)NC1CCCCC1,-1,2,2,0,4
CCOC(=O)c1c(C)[nH]c(C(=O)OCC(=O)N(C)CC(=O)Nc2ccccc2Cl)c1C,1.0*,-3,3,-1,2
COc1ccccc1/C=C/C(=O)OCC(=O)Nc1ccc(Cl)cn1,-1,0,1,2,2
COc1ccc(C(=O)OCCCN(C)C2CN(Cc3cn(Cc4cccc(F)c4)nn3)S(=O)(=O)C2)cc1OC (configuration not stated),-1,-1,-2,x,4
CC(=O)Nc1ccc(NC(=O)c2cc(-c3ccc(F)cc3C)n[nH]2)cc1,-1,4.1*,2,x,13*
COc1ccc(C(=O)NC(=S)Nc2ccccc2F)cc1,-1,1,2,1,11*
CCCCC(=O)N/C(N)=N/c1nc2ccccc2o1,0,1,1,16*,12*
O=C(NCc1ccccc1)C1COc2ccccc2O1 (configuration not stated),-1,1,3,-1,1

# Screening results as filed in PubChem.
